# Measurements from publication PMC7862700, “An all-to-all approach to the identification of sequence-specific readers for epigenetic DNA modifications on cytosine”.
# Experiments:
# Test in all cases: DAPPL (digital affinity profiling via proximity ligation, sequencing); 10 mM Tris-HCl pH 7.5, 50 mM NaCl, 1 mM DTT, 4% glycerol, room temperature, 30 min; GST-TFs on glutathione beads, 16-mer random dsDNA library, 0.1% formaldehyde crosslink after washing; high values mean tight binding
# Conditions in all cases: protein: recombinant; tags: N-terminal GST; dsDNA, one strand shown
# ELK1 = target: T1, ELK1 (Homo sapiens, UniProt P19419 1-428)
# T1 sequence: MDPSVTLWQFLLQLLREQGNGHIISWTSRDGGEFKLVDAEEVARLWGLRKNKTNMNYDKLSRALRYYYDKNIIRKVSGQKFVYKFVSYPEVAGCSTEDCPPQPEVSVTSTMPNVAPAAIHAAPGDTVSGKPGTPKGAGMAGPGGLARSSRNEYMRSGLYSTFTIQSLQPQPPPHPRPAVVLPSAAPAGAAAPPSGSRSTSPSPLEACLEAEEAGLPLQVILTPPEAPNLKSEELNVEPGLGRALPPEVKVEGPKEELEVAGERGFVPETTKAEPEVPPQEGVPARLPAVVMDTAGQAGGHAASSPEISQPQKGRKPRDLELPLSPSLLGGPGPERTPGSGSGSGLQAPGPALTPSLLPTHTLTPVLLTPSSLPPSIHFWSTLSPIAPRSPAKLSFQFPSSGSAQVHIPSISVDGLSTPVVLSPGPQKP
# Method in brief: (§1)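 Pools were built from human transcription factors expressed in yeast as GST fusions, captured on glutathione beads and DNA-barcoded, along with a tag-only sample. Incubation with 200 nmole of a 16-mer random double-stranded DNA library lasted 30 min at room temperature in Tris/NaCl/DTT/glycerol buffer, and was followed by washing, 0.1% formaldehyde crosslinking, proximity ligation, PCR amplification and Illumina NextSeq500 sequencing. Binding signal is the quotient of each hexamer's read frequency for a factor and its frequency for the tag-only sample.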
# GABPA = target: T2, GABPA (Homo sapiens, UniProt Q06546 1-454)
# T2 sequence: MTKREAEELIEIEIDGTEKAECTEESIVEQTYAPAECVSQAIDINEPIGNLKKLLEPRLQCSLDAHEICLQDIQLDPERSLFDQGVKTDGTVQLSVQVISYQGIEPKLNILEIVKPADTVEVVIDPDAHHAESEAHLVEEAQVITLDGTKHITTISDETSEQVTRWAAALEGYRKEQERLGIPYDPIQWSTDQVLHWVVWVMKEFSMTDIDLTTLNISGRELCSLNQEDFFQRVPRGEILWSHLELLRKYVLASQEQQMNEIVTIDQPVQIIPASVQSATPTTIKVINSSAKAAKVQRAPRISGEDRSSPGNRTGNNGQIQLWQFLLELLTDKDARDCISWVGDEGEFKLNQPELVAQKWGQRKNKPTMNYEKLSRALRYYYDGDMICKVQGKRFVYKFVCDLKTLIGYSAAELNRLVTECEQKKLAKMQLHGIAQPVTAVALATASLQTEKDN
# Method in brief: as §1
# EHF = target: T3, EHF (Homo sapiens, UniProt Q9NZC4 1-300)
# T3 sequence: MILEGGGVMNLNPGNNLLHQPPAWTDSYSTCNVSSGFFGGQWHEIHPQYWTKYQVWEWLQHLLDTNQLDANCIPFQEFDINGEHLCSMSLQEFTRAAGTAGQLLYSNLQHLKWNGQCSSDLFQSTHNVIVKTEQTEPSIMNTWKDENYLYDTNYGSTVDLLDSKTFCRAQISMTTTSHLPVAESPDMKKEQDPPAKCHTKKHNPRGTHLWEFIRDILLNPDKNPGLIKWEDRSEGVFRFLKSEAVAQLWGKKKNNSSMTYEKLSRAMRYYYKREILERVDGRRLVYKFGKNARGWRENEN
# Method in brief: as §1
# SPI1 = SPI1 (Homo sapiens, UniProt P17947 1-270)
# Method in brief: as §1
# FEV = target: T4, FEV (Homo sapiens, UniProt Q99581 1-238)
# T4 sequence: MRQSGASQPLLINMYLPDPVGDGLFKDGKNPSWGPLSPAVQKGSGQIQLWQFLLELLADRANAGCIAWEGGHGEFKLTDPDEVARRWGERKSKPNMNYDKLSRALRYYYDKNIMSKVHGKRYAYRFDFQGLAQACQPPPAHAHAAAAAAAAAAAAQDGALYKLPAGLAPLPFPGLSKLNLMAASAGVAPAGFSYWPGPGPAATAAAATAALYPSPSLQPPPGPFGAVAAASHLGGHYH
# Method in brief: as §1
# ETV5 = ETV5 (Homo sapiens, UniProt P41161 1-510)
# Method in brief: as §1
# ELK4 = target: T5, ELK4 (Homo sapiens, UniProt P28324-2 1-405)
# T5 sequence: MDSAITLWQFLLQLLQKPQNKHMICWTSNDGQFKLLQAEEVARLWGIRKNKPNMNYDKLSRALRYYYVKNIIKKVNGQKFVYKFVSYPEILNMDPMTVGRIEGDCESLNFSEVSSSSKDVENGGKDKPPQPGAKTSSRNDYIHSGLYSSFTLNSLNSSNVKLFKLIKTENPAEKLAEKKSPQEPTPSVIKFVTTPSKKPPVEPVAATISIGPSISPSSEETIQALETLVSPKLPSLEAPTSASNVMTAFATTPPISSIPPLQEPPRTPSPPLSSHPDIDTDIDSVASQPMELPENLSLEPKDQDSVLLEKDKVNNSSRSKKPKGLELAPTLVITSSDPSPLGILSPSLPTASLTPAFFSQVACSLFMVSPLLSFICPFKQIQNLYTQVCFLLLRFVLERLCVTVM
# Method in brief: as §1
# ELF3 = target: T6, ELF3 (Homo sapiens, UniProt P78545 1-371)
# T6 sequence: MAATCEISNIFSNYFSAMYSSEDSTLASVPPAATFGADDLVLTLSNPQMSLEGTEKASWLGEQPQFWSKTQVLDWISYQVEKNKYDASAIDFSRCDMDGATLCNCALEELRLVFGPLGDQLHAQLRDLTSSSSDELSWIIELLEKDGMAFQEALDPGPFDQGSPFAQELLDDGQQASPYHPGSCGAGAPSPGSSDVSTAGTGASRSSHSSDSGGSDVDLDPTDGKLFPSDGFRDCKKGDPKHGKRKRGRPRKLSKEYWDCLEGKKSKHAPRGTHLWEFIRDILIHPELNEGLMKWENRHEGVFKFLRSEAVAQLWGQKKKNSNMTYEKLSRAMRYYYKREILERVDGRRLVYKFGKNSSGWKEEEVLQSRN
# Method in brief: as §1
# ETV1 = ETV1 (Homo sapiens, UniProt P50549 1-477)
# Method in brief: as §1
# ERF = target: T7, ERF (Homo sapiens, UniProt P50548 1-548)
# T7 sequence: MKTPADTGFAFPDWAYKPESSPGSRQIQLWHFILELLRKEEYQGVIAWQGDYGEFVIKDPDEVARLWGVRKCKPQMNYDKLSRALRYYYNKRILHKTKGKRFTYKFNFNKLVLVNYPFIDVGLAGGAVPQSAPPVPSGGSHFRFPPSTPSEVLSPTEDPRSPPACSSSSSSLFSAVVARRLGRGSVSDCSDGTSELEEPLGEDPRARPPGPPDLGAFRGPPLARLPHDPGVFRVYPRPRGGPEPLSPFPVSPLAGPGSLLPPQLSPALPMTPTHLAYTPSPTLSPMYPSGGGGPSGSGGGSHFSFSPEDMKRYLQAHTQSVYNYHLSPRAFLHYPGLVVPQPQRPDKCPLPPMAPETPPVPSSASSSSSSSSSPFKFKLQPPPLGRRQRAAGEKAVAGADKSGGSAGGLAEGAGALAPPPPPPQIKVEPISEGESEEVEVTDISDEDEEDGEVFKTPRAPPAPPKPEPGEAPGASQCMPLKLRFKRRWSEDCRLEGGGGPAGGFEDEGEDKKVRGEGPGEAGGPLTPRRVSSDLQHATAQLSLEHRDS
# Method in brief: as §1
# ETS2 = target: T8, ETS2 (Homo sapiens, UniProt P15036 1-469)
# T8 sequence: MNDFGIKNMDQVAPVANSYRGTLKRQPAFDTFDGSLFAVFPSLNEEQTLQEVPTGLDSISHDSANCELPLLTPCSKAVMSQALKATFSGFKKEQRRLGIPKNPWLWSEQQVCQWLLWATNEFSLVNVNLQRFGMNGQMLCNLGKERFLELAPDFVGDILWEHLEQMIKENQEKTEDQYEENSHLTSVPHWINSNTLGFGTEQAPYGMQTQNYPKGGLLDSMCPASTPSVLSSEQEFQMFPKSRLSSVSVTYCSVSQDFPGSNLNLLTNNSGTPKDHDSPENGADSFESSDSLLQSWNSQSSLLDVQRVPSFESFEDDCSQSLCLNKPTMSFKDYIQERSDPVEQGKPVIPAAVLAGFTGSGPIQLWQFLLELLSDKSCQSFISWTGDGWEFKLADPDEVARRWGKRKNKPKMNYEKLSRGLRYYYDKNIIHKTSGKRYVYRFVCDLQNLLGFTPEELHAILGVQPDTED
# Method in brief: as §1
# SPDEF = target: T9, SPDEF (Homo sapiens, UniProt O95238 1-335)
# T9 sequence: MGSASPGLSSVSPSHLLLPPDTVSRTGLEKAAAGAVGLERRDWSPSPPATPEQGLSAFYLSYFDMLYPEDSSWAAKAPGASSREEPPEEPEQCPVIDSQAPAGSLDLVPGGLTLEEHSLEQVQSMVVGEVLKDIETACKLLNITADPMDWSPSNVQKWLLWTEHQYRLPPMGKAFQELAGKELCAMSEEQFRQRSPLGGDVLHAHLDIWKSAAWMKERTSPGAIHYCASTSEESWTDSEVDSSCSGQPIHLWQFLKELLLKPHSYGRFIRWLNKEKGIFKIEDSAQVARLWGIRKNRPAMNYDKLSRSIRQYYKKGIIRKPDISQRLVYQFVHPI
# Method in brief: as §1
# Sequence of ETV5 (P41161 whole entry): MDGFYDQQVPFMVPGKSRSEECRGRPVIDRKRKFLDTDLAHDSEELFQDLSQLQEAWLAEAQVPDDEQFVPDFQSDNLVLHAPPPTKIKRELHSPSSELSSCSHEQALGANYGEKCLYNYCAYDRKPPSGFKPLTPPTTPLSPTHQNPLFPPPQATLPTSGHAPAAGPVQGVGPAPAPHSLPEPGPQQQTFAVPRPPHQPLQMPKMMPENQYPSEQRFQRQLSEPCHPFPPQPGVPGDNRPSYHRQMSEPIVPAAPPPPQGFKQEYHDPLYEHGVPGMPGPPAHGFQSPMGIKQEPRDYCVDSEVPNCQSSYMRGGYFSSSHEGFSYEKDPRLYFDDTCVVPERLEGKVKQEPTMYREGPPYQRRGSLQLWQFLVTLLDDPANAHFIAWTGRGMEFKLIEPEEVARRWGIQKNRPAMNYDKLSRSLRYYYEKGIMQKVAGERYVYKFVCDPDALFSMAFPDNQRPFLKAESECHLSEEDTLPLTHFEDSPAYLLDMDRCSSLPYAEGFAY
# Sequence of ETV1 (P50549 whole entry): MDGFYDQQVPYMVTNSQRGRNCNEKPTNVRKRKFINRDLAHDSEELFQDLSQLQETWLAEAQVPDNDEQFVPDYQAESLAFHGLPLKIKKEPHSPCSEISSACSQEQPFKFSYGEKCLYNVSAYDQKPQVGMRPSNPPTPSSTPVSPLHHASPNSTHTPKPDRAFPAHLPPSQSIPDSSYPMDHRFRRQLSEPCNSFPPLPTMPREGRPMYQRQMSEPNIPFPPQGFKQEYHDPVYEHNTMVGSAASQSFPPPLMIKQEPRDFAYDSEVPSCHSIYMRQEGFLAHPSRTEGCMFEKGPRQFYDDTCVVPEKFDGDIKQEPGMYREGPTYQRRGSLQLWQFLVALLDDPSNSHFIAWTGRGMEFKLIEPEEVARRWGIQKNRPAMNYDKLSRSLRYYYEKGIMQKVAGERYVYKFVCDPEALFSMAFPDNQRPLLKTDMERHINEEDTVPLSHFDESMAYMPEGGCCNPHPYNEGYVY
sequence,measurement,setting,value
AGCCAC,binding signal,ELK1,"1.04 fold enrichment (6-mer frequency, TF over GST control)"
same,binding signal,GABPA,"1.01 fold enrichment (6-mer frequency, TF over GST control)"
same,binding signal,EHF,"1.05 fold enrichment (6-mer frequency, TF over GST control)"
same,binding signal,SPI1,"1.03 fold enrichment (6-mer frequency, TF over GST control)"
same,binding signal,FEV,"1.04 fold enrichment (6-mer frequency, TF over GST control)"
same,binding signal,ETV5,"1.01 fold enrichment (6-mer frequency, TF over GST control)"
same,binding signal,ELK4,"1.03 fold enrichment (6-mer frequency, TF over GST control)"
same,binding signal,ELF3,"1.06 fold enrichment (6-mer frequency, TF over GST control)"
same,binding signal,ETV1,"1.04 fold enrichment (6-mer frequency, TF over GST control)"
same,binding signal,ERF,"1.01 fold enrichment (6-mer frequency, TF over GST control)"
same,binding signal,ETS2,"1.05 fold enrichment (6-mer frequency, TF over GST control)"
same,binding signal,SPDEF,"1.05 fold enrichment (6-mer frequency, TF over GST control)"
